# Measurements reported in the antibiotic and cytotoxicity screens of Wong et al. (2023).
# Screen size: about 39,000 compounds; about 3,300 (8.5%) were called active. This excerpt belongs to a sample that is enriched for actives.
# Test system: HepG2
# Assay: cytotoxicity call (relative viability < 0.9)
# Details: 10 µM
row,SMILES,cytotoxicity call
1,C[C@H](CO)N1C[C@H](C)[C@H](CN(C)Cc2ccccc2)Oc2ccc(NC(=O)Nc3cccc4ccccc34)cc2CC1=O,active
2,C[C@@H]1CN([C@H](C)CO)C(=O)Cc2cc(NC(=O)Cc3cn(C)c4ccccc34)ccc2O[C@H]1CN(C)Cc1ccc(Cl)c(Cl)c1,inactive
3,CC(C)NC(=O)N(C)C[C@H]1Oc2ccc(NC(=O)Cn3cnnn3)cc2C(=O)N([C@H](C)CO)C[C@H]1C,inactive
4,C[C@H](CO)N1C[C@H](C)[C@H](CN(C)S(=O)(=O)c2cn(C)cn2)Oc2ncc(C#Cc3ccccc3)cc2C1=O,inactive
5,COc1ccc2c3c(n(c2c1)C)[C@@H](CO)N(CC1CCOCC1)C[C@]13CN(C1)C(=O)c1cccc(c1)F,inactive
6,C[C@H]1CN([C@@H](C)CO)C(=O)c2cc(NS(=O)(=O)c3cn(C)cn3)ccc2O[C@H]1CN(C)CC1CC1,inactive
7,C=CCC[C@@H](Cc1ccc(F)cc1)C(=O)O[C@@H](CNC(=O)[C@@H](CC=C)CC(=O)N[C@H](CO)Cc1ccccc1)c1ccccc1,active
8,C[C@@H]1CN([C@H](C)CO)C(=O)c2cc(NC(=O)Nc3cccc4ccccc34)ccc2O[C@H]1CN(C)Cc1ccccc1,inactive
9,CC(C)NC(=N)NC(=N)Nc1ccc(Cl)cc1.Cl,active
10,C[C@@H]1CCCCO[C@H](CN(C)C(=O)C2CCCCC2)[C@@H](C)CN([C@@H](C)CO)C(=O)c2cc(NC(=O)Cc3ccccc3)ccc2O1,inactive
11,O=c1/c(=C\c2ccc(F)cc2)sc2n1CCN=2,inactive
12,C[C@@H]1CN([C@@H](C)CO)C(=O)c2cc(N(C)C)ccc2O[C@@H](C)CCCCO[C@H]1CN(C)Cc1ccc(C(F)(F)F)cc1,inactive
13,CSc1nc2nc(N)nc(N)c2s1,inactive
14,COc1ccc(N2C(=O)C[C@@H](c3ccc(Br)cc3)[C@H]2C(=O)Nc2cccc3cccnc23)cc1,inactive
15,C[C@@H]1CCCCO[C@H](CN(C)S(=O)(=O)c2ccc(F)cc2)[C@@H](C)CN([C@H](C)CO)C(=O)c2cc(NC(=O)Nc3ccc(F)cc3)ccc2O1,inactive
16,C[C@@H](N)c1ccc(C(=O)Nc2ccnc3[nH]ccc23)cc1,active
